# From PubChem
# Tau FP inhib = qHTS for Inhibitors of Tau Fibril Formation, Fluorescence Polarization. Microtubule-associated protein tau (Homo sapiens), P10636. K18 P301L tau heparin fibrillization, Alexa594 FP, 6 h. Potency, µM (top dose mostly 57.7 µM), for the others: at the highest dose activity, negative = inhibition, usual class: inhibitors. hit rate 0.39% among 280,000; active = well fitted curve in the direction sought with a large enough effect; inconclusive = small, poorly fitted or top-dose-only effect, or another doubt; inactive = no such curve, though single readings can be large; an effect the other way counts as inactive or inconclusive; also: nearly all actives have a fitted effect of over 55% in size
# Target sequence (P10636 561-689 P618L limits assumed): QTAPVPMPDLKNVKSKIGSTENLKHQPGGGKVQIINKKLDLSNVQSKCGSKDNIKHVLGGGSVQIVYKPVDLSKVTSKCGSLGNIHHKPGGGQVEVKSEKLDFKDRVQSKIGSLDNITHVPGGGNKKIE
#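 K18 P301L tau (15 uM unlabeled/0.24 uM Alexa 594-labeled, final) + compound + heparin 20 uM final; 100 mM NaOAc pH 7; 6 hr 37 C; ThT 30 uM final added, 1 hr RT; FP ex 555/em 632 nm.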
# JMJD2E inh = qHTS Assay for Inhibitors of Human Jumonji Domain Containing 2E (JMJD2E); AID 2147, 2009; Potency, µM (doses to about 57.1 µM), for the others: at the top dose activity change, negative = inhibition, most hits filed as inhibitors; JMJD2E catalytic domain, FDH-coupled NADH fluorescence (FDH is formaldehyde dehydrogenase); hit rate 1.6% among 230,000;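 also: 0% = wells with enzyme and -100% = buffer wells without enzyme; nearly all actives have a fitted effect of over 50% in size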
# Target sequence (B2RXH2 1-337 limits assumed): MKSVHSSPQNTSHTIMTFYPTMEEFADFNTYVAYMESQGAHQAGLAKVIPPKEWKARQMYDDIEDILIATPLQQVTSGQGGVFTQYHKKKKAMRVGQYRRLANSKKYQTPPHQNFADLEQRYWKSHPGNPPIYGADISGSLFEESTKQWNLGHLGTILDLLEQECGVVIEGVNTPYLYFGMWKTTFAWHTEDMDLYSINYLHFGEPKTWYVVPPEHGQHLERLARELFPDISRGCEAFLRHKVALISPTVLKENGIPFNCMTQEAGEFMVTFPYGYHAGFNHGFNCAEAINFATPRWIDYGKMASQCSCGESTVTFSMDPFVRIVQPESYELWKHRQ
# ALDH1A1 block = qHTS Assay for Inhibitors of Aldehyde Dehydrogenase 1 (ALDH1A1); Purified ALDH1A1, NADH fluorescence, propionaldehyde substrate; Potency, µM (titrated, usually from 75.3 µM), without a hit: at the highest dose activity, negative = inhibition, usual class: inhibitors; hit rate 7.3% among 220,000; AID 1030, 2008;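 also: plate controls were no enzyme wells and a reference inhibitor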
# Tau fibril ThT = qHTS for Inhibitors of Tau Fibril Formation, Thioflavin T Binding; Potency, µM (highest dose often 57.4 µM), for inactives: at the top dose activity, negative = inhibition, most hits filed as inhibitors; AID 1460, 2008; hit rate 2.1% among 270,000; recombinant tau K18 P301L, heparin-induced fibrillization, ThT fluorescence; Microtubule-associated protein tau (Homo sapiens), P10636; active = well fitted curve in the direction sought with a large enough effect; inconclusive = small, poorly fitted or top-dose-only effect, or another doubt; inactive = no such curve, though single readings can be large; an effect the other way counts as inactive or inconclusive; also: nearly all actives have a fitted effect of over 55% in size
#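 Heparin-induced (20 uM) aggregation of recombinant human K18 P301L tau, 15 uM unlabeled with 0.24 uM labeled, pH 7 acetate buffer, 6 hr at 37 C with compound. Fibrils quantified by 30 uM ThT fluorescence after 1 hr ambient incubation.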
# HPGD block = qHTS Assay for Inhibitors of HPGD (15-Hydroxyprostaglandin Dehydrogenase); Potency, µM, for inactives: top-dose activity change, negative = inhibition, usual class: inhibitors; hit rate 4.3% among 150,000; 15-hydroxyprostaglandin dehydrogenase [NAD(+)] (Homo sapiens), P15428; purified HPGD, NADH fluorescence kinetic, PGE2 substrate
#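 20 nM HPGD preincubated 15 min at room temperature with compound in 50 mM Tris-HCl pH 8, 0.01% Tween 20. Started with 1 mM NAD+ and 30 uM prostaglandin E2; NADH fluorescence (360/450 nm) read 5 times over 30-s intervals, last minus first.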
# Tau fluor cs = Counterscreen qHTS for Inhibitors of Tau Fibril Formation, Fluorescence Polarization; tau K18 P301L (four-repeat tau fragment) Alexa594 fluorescence, heparin fibrillization; Potency, µM (top dose mostly 57.7 µM), for inactives: top-dose activity change, negative = decrease; hit rate 0.93% among 280,000; active = well fitted curve in the direction sought with a large enough effect; inconclusive = small, poorly fitted or top-dose-only effect, or another doubt; inactive = no such curve, though single readings can be large; an effect the other way counts as inactive or inconclusive; also: nearly all actives have a fitted effect of over 55% in size
#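 Human K18 P301L tau (15 uM unlabeled plus 0.24 uM Alexa 594-labeled, final) in 100 mM sodium acetate pH 7 was mixed with compound and 20 uM heparin and incubated 6 hr at 37 C.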
# * = called active by the depositor; ? = inconclusive; . = not tested or not shown; [ ] = remark or other dose. Hits are enriched below; roughly 9.9% of the tested compounds scored in any of these assays. Unless noted, calls follow the shape of the dose curve; as a rule, active = well fitted inhibition curve with a large enough effect (not every such curve was filed as active); inconclusive = small, poorly fitted or top-dose-only effect, or another doubt; inactive = no such curve, though single readings can be large or run the other way. Unless noted, % is scaled to controls: 0 for no effect and ±100 for the full control effect; potency is read from the fitted curve at half-maximal effect.
SMILES,Tau FP inhib,JMJD2E inh,ALDH1A1 block,Tau fibril ThT,HPGD block,Tau fluor cs
Cc1ccc(NC(=O)C(C)N2C(=O)c3ccccc3C2=O)cc1S(=O)(=O)N1CCOCC1 (centres undefined),-2%,-8%,7%,3%,.,-5%
COc1cccc(/C=N/Nc2ncnc3scc(-c4ccccc4)c23)c1O,?,14µM*,4%,-2%,20µM*,?
CC1CCc2c(sc(N)c2C(=O)OC(C)C)C1 (centres undefined),-5%,-6%,11µM*,?,28µM*,-22%
CCCN1C(=O)C(O)(CC(=O)c2ccc(CC)cc2)c2ccccc21 (centres undefined),1%,.,.,4%,.,0%
COc1cc(C2=NOC(C(=O)N3CCCc4ccccc43)C2)cc(OC)c1OC (centres undefined),5%,-6%,?,-16%,-15%,-19%
Cc1nn(C(=O)c2c(F)cccc2F)c(C)c1S(=O)(=O)N1CCCCCC1,1%,.,.,-4%,.,-3%
CC1(C)CC(=O)C([N+](=O)[O-])=C(NCCCC(=O)O)C1,-4%,-1%,3%,2%,-19%,-6%
Oc1ccc(N=Nc2ccc3c(c2)OCO3)c2ccccc12,?,19%,.,0.89µM*,.,-20%
CCc1nnc(NC(=O)c2cccc(S(=O)(=O)N(C)c3ccccc3)c2)s1,13%,-2%,-26%,-6%,28µM*,0%
COc1ccc(CCNC(=O)c2cc3c(=O)n(C)c4cc(Cl)ccc4c3s2)cc1OC,-3%,.,.,-8%,.,-5%
CC(C)C1COc2cc3oc(=O)ccc3cc2O1 (centres undefined),1%,?,?,-13%,?,-16%
COc1cccc(NC(=O)N2CCC(n3c(C)nc4cccnc43)CC2)c1,9%,.,.,3%,.,11%
O=C(CNC(=O)c1ccco1)OCC(=O)c1cccc2ccccc12,1%,-3%,22µM*,-1%,-17%,-2%
Cc1ccc(S(=O)(=O)N2CCOCC2)cc1C(=O)OCC(=O)NC1CCS(=O)(=O)C1 (centres undefined),0%,10%,-6%,7%,-4%,4%
N#Cc1c(NC(=O)c2cc([N+](=O)[O-])ccc2N2CCOCC2)sc2c1CCCC2,6%,7%,-7%,6%,28µM*,1%
CN(C)c1ccc(/C=[N+](\[O-])C2N(c3ccccc3)C(=S)SC2(C)C)cc1 (centres undefined),14%,-8%,22µM*,-13%,-12%,-21%
O=C(Oc1ccccc1)c1ccc2nsnc2c1,-3%,3%,4µM*,?,-5%,-25%
O=C(c1ccccc1)c1c[nH]c(C(=O)NNc2ccccc2)c1,-14%,0%,22µM*,?,.,-19%
CC1=NN(c2ccccc2)C(=O)/C1=C\c1cc(C)n(-c2ccccc2)c1C,-4%,3%,?,7.9µM*,-24%,-26%
COc1cccc(-c2nn3c(-c4ccccn4)nnc3s2)c1,-5%,-22%,0%,-10%,32µM*,-3%
CN(C)C(CNC(=S)Nc1ccc(F)cc1)c1cccnc1 (centres undefined),-3%,0%,10%,2%,.,-2%
COC(=O)c1ccc(NC(=O)CSCC(=O)OCC(=O)c2ccc(Br)cc2)cc1,0%,-12%,22µM*,?,-30%,-14%
Cc1nc2ccc(NC(=O)c3cc([N+](=O)[O-])cc([N+](=O)[O-])c3Cl)cc2s1,3%,-4%,?,0%,7.1µM*,0%
CCCc1[nH]n(-c2ccc([N+](=O)[O-])cc2)c(=O)c1C=NCCc1c[nH]c2ccccc12,-10%,5%,3%,5%,-24%,?
O=C(CCNS(=O)(=O)c1cccc2nsnc12)Nc1ccc(F)cc1,-1%,.,.,-8%,.,-12%
SMILES,Tau FP inhib,JMJD2E inh,ALDH1A1 block,Tau fibril ThT,HPGD block,Tau fluor cs
CC(=O)Nc1ccc(Nc2c([N+](=O)[O-])c(=O)n(-c3ccccc3)c3ccccc23)cc1,-10%,9%,10µM*,-7%,.,-12%
N#Cc1c(-c2ccccc2)cc(-c2ccccc2)nc1SCC(O)CS(=O)(=O)Cc1ccc(Cl)cc1 (centres undefined),14µM*,.,.,14µM*,.,?
CCOC(=O)N1CCN(c2c(NCCOC)c(=O)c2=O)CC1,10%,-20%,32µM*,-2%,-15%,-1%
C/C(CC(=O)Nc1cccnc1)=N\NC(=O)C(=O)Nc1cccc(C)c1,15%,7%,10%,?,-3%,2%
Cc1ccc(-n2nnc3c(=O)n(Cc4cc(C)ccc4C)cnc32)cc1,-6%,19%,8%,-1%,-4%,-4%
CCCC(=O)c1ccc(N2CCN(C(=O)c3ccccc3Br)CC2)c(F)c1,7%,-2%,16µM*,?,-14%,-1%
C=CCn1c2ccccc2c2nnc(SCCCn3c(=O)[nH]c4ccccc43)nc21,6%,-5%,-7%,?,14µM*,-27%
C=CCNC(=S)NC(=O)c1ccc(C)c(Br)c1,-5%,-3%,16%,2%,.,-3%
C#CCCCO/N=C1/C[C@@H](O)[C@@H](O)[C@@H]2[C@@H]3C(=O)N(C(C)(C)C)C(=O)[C@H]3CC[C@H]12,1%[11.6 µM],.,6%[13.5 µM],-2%[11.5 µM],.,-2%[11.6 µM]
COC(=O)C(C(C)=O)C1=C/C(=N\S(=O)(=O)c2ccc(C)cc2)c2ccccc2C1=O (centres undefined),?,?,?,32µM*,-20%,?
CCN(CC)S(=O)(=O)c1cccc(NC(=O)C2SC(=Nc3ccc(C)cc3C)C(C(=O)NCC3CCCO3)=C2N)c1 (centres undefined),?,-4%,-6%,-14%,-6%,13µM*[quencher]
Cc1cc(=O)oc2c(OS(C)(=O)=O)c(OS(C)(=O)=O)ccc12,.,.,-10%[13.5 µM],.,-10%,.
CC(C)C[C@@H](NC(=O)OCC1c2ccccc2-c2ccccc21)C(=O)O,0%,9%,13µM*,-15%,-4%,-9%
COc1cc(C2Nc3ccccc3C(=O)N2c2ccccc2OC)ccc1O (centres undefined),-2%,?,?,-7%,?,-12%
CC(C)N(C1=CC(=O)OC12CCCCC2)C(C)C,8%,-2%,.,5%,.,6%
C[C@H]1CC[C@H]2C(=O)N3[C@H](c4ccc(Br)cc4)[C@@H](C)CC[C@H]3C(=O)N2[C@@H]1c1ccc(Br)cc1,-4%[11.6 µM],.,11%[13.5 µM],-8%[11.5 µM],.,-6%[11.6 µM]
O=C(Nc1c2c(nn1-c1ccc(Cl)cc1)CS(=O)(=O)C2)c1cccc(Cl)c1,-8%,.,.,-12%,.,-27%
O=S(=O)(c1ccccc1)c1nc(-c2ccccc2F)oc1N1CCOCC1,5%,.,.,-1%,.,-4%
